Where “and” joins values, the source holds several entries; their conditions need not be identical. Equal entries are not always repeated. Records with an inconclusive call do not appear. Calls of active or inactive are those of the source.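 Rule for the calls, unless noted: active = normalized viability below 100% at a tested concentration; inactive = the rest.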
Experiments:
[1] = viability loss in pontine glioma line – cell-based, SU-DIPG-XIII, MIPE4.0, CellTiter-Glo, qHTS, dose response (AID 1347061; cut-off not given, nearly all actives have AC50 up to about 37 µM;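 note: cells exposed to compound for 48 hours before readout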); conditions: CellTiter-Glo ATP luminescence
[2] = viability loss in pontine glioma line – cell-based, JHH-DIPG-1, MIPE4.0, CellTiter-Glo, qHTS, dose response (AID 1347062; cut-off not given, nearly all actives have AC50 up to about 27 µM;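 for AC50: cells exposed to compound for two days before readout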); conditions: JHH-DIPG-1 viability, CellTiter-Glo ATP luminescence
[3] = viability loss in pontine glioma line – cell-based, SU-DIPG-IV, MIPE4.0, CellTiter-Glo, qHTS, dose response (AID 1347063; cut-off not given, nearly all actives have AC50 up to about 30 µM;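 note: compound exposure lasted 48 hours before the viability readout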); conditions: CellTiter-Glo ATP luminescence
[4] = viability loss in pontine glioma line – cell-based, SU-DIPG-XIII, MIPE5.0, CellTiter-Glo, qHTS, dose response (AID 1347064; cut-off not given, nearly all actives have AC50 up to about 23 µM;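 for AC50: cells exposed to compound for 48 hours before the viability read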); conditions: CellTiter-Glo ATP luminescence
[5] = viability loss in pontine glioma line – cell-based, SU-DIPG-XXV, MIPE5.0, CellTiter-Glo, qHTS, dose response (AID 1347065; cut-off not given, nearly all actives have AC50 up to about 26 µM;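 note: cells exposed to compound for 48 hours before ATP readout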); conditions: CellTiter-Glo ATP luminescence
[6] = growth inhibition of DIPG cells – cell-based, MIPE4.0 library, CellTiter-Glo luminescence, qHTS (AID 1347066; cut-off not given, nearly all actives have AC50 up to about 30 µM;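 note: cells exposed to compound for 48 hours before readout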); conditions: SU-DIPG-VI viability, CellTiter-Glo ATP luminescence
[7] = JHH-DIPG-1 glioma cell viability, MIPE5.0 library, CellTiter-Glo luminescence, qHTS (AID 1347067; cut-off not given, nearly all actives have AC50 up to about 26 µM;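 note: cells exposed to compound for 48 hours before readout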); conditions: JHH-DIPG-1 glioma viability, CellTiter-Glo ATP luminescence
[8] = growth inhibition of DIPG cells – cell-based, MIPE5.0 library, qHTS (AID 1347068; cut-off not given, nearly all actives have IC50 up to about 30 µM;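 for IC50: cells exposed to compound for 48 hours before viability readout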); conditions: SU-DIPG-XXV viability
[9] = viability loss with induced miR-34 in A549 – imaging, A549 dox-inducible miR-34, nuclei and caspase counts, primary screen (AID 1347080;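 active = compounds whose cell count with miR-34 switched on is under 0.7 times the count with it off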); conditions: A549 miR-34 inducible, Hoechst nuclei count, 48 h
[10] = compounds altering HSF1 focus formation in cells – imaging, Selleck Cancer Library (AID 1347162; in the data active = plate-normalised HSF1 focus index below about 0.46); conditions: human cells, HSF1 nuclear foci imaging, at 10 µM; SSMD: measured here: HSF1 foci SSMD mean; cell count: measured here: cell number; plate-normalised HSF1 focus index: stronger effect = lower value
[11] = MELAS cybrid and Rieske KO viability enhancers – cell-based, MELAS cybrids, Rieske KO mouse fibroblasts, CellTiter-Glo, primary screen (AID 1508586;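 active = mean z-score across replicates of 1.96 or higher in either the MELAS or the Rieske mutant cell line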;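 note: z relative to plate mean and SD of compound and empty wells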); conditions: low glucose
[12] = drug combination growth inhibition, ovarian cancer – cell-based, oncology-focused library, rucaparib conditional, profiling panel (AID 1508598); conditions: patient-derived ovarian cancer cells, CellTiter-Glo viability, 144 h, stronger effect = lower value
[13] = liver-stage malaria parasite load reduction – cell-based, known kinase inhibitor set, luminescence, hepatoma host viability (AID 624392; call rule not given here;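 note: infected cells incubated roughly two days before readout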); conditions: Plasmodium liver stage in hepatoma cells, luciferase luminescence, concentration not given here; liver cell % of control: measured here: host liver cell viability; parasite % of control: stronger effect = lower value
[14] = tested on: Hepatitis C virus NS3 helicase; test: blockers of NS3h binding to ssDNA – biochemical, fluorescence polarization, LOPAC1280 library, primary screen (AID 687035; in the data active = inhibition above about 37%); conditions: Purified HCV NS3 helicase, Cy5-dT15 ssDNA binding fluorescence polarization; stronger effect = higher value; concentration not given here
[15] = compounds altering Cy5-DNA-NS3h complex signal – biochemical, LOPAC1280, artefact control for HCV NS3 helicase inhibitor project (AID 687037; call rule not given here); conditions: Cy5-DNA-NS3h complex fluorescence interference counterscreen
[16] = blockers of cellular phospholipid synthesis – cell-based, LOPAC library, screen 4, primary screen (AID 1347384; call rule not given here); conditions: animal cells, phospholipid biosynthesis inhibition screen; at 10 µM
[17] = galactose survival enhancers in mitochondrial complex I cybrids – cell-based, galactose medium, ATP luminescence, primary screen (AID 1645843;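 active = z-score of at least 1.8 in each of two replicates, scored against plate mean and spread of sample wells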;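 note: positive z means more ATP and so rescue of galactose-driven cybrid death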); conditions: complex I mutant cybrid cells, 72 h, stronger effect = higher value
[18] = stronger effect = lower value, cell number ratio, induced over uninduced
[19] = measured here: relative caspase fold change +Dox/-Dox
[20] = measured here: total cells with miR-34 induction, stronger effect = lower value
[21] = measured here: total cells without miR-34 induction
[22] = at 0.000305 µM, OCI-C5x cells, with rucaparib 10 µM, 100% = cells with rucaparib alone
[23] = at 0.000305 µM, OCI-C5x cells, without rucaparib
[24] = at 0.000305 µM, OCI-P5x cells, with rucaparib 20 µM, 100% = cells with rucaparib alone
[25] = at 0.000305 µM, OCI-P5x cells, without rucaparib
[26] = at 0.00122 µM, OCI-C5x cells, with rucaparib 10 µM, 100% = cells with rucaparib alone
[27] = at 0.00122 µM, OCI-C5x cells, without rucaparib
[28] = at 0.00122 µM, OCI-P5x cells, with rucaparib 20 µM, 100% = cells with rucaparib alone
[29] = at 0.00122 µM, OCI-P5x cells, without rucaparib
[30] = at 0.00488 µM, OCI-C5x cells, with rucaparib 10 µM, 100% = cells with rucaparib alone
[31] = at 0.00488 µM, OCI-C5x cells, without rucaparib
[32] = at 0.00488 µM, OCI-P5x cells, with rucaparib 20 µM, 100% = cells with rucaparib alone
[33] = at 0.00488 µM, OCI-P5x cells, without rucaparib
[34] = at 0.0195 µM, OCI-C5x cells, with rucaparib 10 µM, 100% = cells with rucaparib alone
[35] = at 0.0195 µM, OCI-C5x cells, without rucaparib
[36] = at 0.0195 µM, OCI-P5x cells, with rucaparib 20 µM, 100% = cells with rucaparib alone
[37] = at 0.0195 µM, OCI-P5x cells, without rucaparib
[38] = at 0.0781 µM, OCI-C5x cells, with rucaparib 10 µM, 100% = cells with rucaparib alone
[39] = at 0.0781 µM, OCI-C5x cells, without rucaparib
[40] = at 0.0781 µM, OCI-P5x cells, with rucaparib 20 µM, 100% = cells with rucaparib alone
[41] = at 0.0781 µM, OCI-P5x cells, without rucaparib
[42] = at 0.313 µM, OCI-C5x cells, with rucaparib 10 µM, 100% = cells with rucaparib alone
[43] = at 0.313 µM, OCI-C5x cells, without rucaparib
[44] = at 0.313 µM, OCI-P5x cells, with rucaparib 20 µM, 100% = cells with rucaparib alone
[45] = at 0.313 µM, OCI-P5x cells, without rucaparib
[46] = at 1.25 µM, OCI-C5x cells, with rucaparib 10 µM, 100% = cells with rucaparib alone
[47] = at 1.25 µM, OCI-C5x cells, without rucaparib
[48] = at 1.25 µM, OCI-P5x cells, with rucaparib 20 µM, 100% = cells with rucaparib alone
[49] = at 1.25 µM, OCI-P5x cells, without rucaparib
[50] = at 5 µM, OCI-C5x cells, with rucaparib 10 µM, 100% = cells with rucaparib alone
[51] = at 5 µM, OCI-C5x cells, without rucaparib
[52] = at 5 µM, OCI-P5x cells, with rucaparib 20 µM, 100% = cells with rucaparib alone
[53] = at 5 µM, OCI-P5x cells, without rucaparib

CC(C)n1nc(-c2ccc3oc(N)nc3c2)c2c(N)ncnc21
2980: cell count [9, 20]
6620: cell count [10]
3400: cell count [9, 21]
0.45: fold change [9, 19]
active: AC50 [1] 9.35 µM | AC50 [2] 8.33 µM | AC50 [3] 3.72 µM | AC50 [4] 1.18 µM | AC50 [5] 0.0661 µM | AC50 [6] 18.7 µM | AC50 [7] 1.18 µM | IC50 [8] 4.17 µM | z-score ([11]; MELAS cybrid survival, CellTiter-Glo 48 h, stronger effect = higher value) 2.73 | viability [12, 24] 96.2% | viability [12, 25] 92.8% | viability [12, 28] 92.7% | viability [12, 29] 90.7% | viability [12, 32] 80.8% | viability [12, 33] 79.2% | viability [12, 34] 87.5% | viability [12, 35] 88.1% | viability [12, 36] 56.8% | viability [12, 37] 52.8% | viability [12, 38] 70.4% | viability [12, 39] 62.2% | viability [12, 40] 43.5% | viability [12, 41] 37.2% | viability [12, 42] 61.9% | viability [12, 43] 55.6% | viability [12, 44] 36.9% | viability [12, 45] 26.5% | viability [12, 46] 51.8% | viability [12, 47] 47.4% | viability [12, 48] 29% | viability [12, 49] 22.9% | viability [12, 50] 39% | viability [12, 51] 31.9% | viability [12, 52] 19.5% | viability [12, 53] 15.8%
inactive: fold change [9, 18] 0.877 | plate-normalised HSF1 focus index [10] 1.03 | viability [12, 22] 109% | viability [12, 23] 109% | viability [12, 26] 113% | viability [12, 27] 121% | viability [12, 30] 100% | viability [12, 31] 123%
-2.58: z-score ([11]; Rieske KO mouse fibroblast survival, CellTiter-Glo 72 h)
0.57: SSMD [10]

CCCCN1CCC(CNC(=O)c2c3n(c4ccccc24)CCCO3)CC1
active: AC50 [1] 6.62 µM | AC50 [3] 16.6 µM
inactive: outcome [2]

CO[C@H]1/C=C/O[C@@]2(C)Oc3c(C)c(O)c4c(O)c(c5c(c4c3C2=O)=NC2(CCN(CC(C)C)CC2)N=5)NC(=O)/C(C)=C/C=C/[C@H](C)[C@H](O)[C@@H](C)[C@@H](O)[C@@H](C)[C@H](OC(C)=O)[C@@H]1C
inactive: outcome [1] | outcome [2] | outcome [3] | outcome [4]

Cc1cc(Nc2nc(N[C@@H](C)c3ncc(F)cn3)ncc2Cl)n[nH]1
active: AC50 [1] 16.6 µM | AC50 [2] 9.35 µM | AC50 [3] 13.2 µM | AC50 [4] 1.48 µM | AC50 [5] 0.661 µM | AC50 [6] 9.35 µM | AC50 [7] 0.934 µM | IC50 [8] 1.48 µM | viability [12, 22] 99.3% | viability [12, 24] 91% | viability [12, 25] 91.4% | viability [12, 28] 92.4% | viability [12, 29] 97.8% | viability [12, 33] 99.3% | viability [12, 37] 99.8% | viability [12, 40] 96.5% | viability [12, 42] 97.7% | viability [12, 44] 85.8% | viability [12, 45] 99.9% | viability [12, 46] 78.7% | viability [12, 48] 80.1% | viability [12, 49] 86.6% | viability [12, 50] 46.6% | viability [12, 51] 55.9% | viability [12, 52] 30.7% | viability [12, 53] 24.9%
inactive: viability [12, 23] 105% | viability [12, 26] 112% | viability [12, 27] 112% | viability [12, 30] 106% | viability [12, 31] 115% | viability [12, 32] 102% | viability [12, 34] 112% | viability [12, 35] 102% | viability [12, 36] 101% | viability [12, 38] 102% | viability [12, 39] 104% | viability [12, 41] 101% | viability [12, 43] 102% | viability [12, 47] 101%

O=C(CO)N1CCC(c2[nH]nc(-c3ccc(Cl)cc3)c2-c2ccncn2)CC1
inactive: parasite % of control [13] 11.9% and 26% and 30.9% | outcome [1] | outcome [2] | outcome [3] | outcome [4] | outcome [5] | outcome [6] | outcome [8]
88.6% and 86.6% and 97.2%: liver cell % of control [13]

C[C@@]12C(=O)OC(=O)[C@@]1(C)C1CCC2O1
active: AC50 [1] 1.66 µM | AC50 [2] 2.64 µM | AC50 [3] 1.48 µM

O=C(NCc1ccncc1)C12C[C@H]3C[C@@H](C1)CC(c1ccc(Cl)cc1)(C3)C2
active: AC50 [1] 14.8 µM

CCN(CC)CCn1c(=O)c(Cc2ccc(OC)cc2)nc2ccccc21
9100: cell count [9, 20]
1.5: fold change [9, 19]
inactive: inhibition [14] 0% | fluorescence ratio (interference) [15] 1 | outcome [1] | outcome [2] | outcome [3] | outcome [4] | outcome [5] | outcome [6] | outcome [7] | outcome [8] | fold change [9, 18] 0.991 | outcome [16] | z-score [17] -0.075
9170: cell count [9, 21]

From PubChem BioAssay
